# Reference: PubChem BioAssay (NCATS)
# Results filed as inconclusive are left out. A call without a number means that no potency is given here. The source made the active and inactive calls. Calls come from the whole dose curve; as a rule, active = well fitted curve in the direction sought with a large enough effect; inconclusive = small, poorly fitted or top-dose-only effect, or another doubt; inactive = no such curve, though single readings can be large; an effect the other way counts as inactive or inconclusive.
# Tests used:
# [1] = biological target: Glutaminase kidney isoform, mitochondrial (Homo sapiens) (UniProt O94925); test: qHTS for Inhibitors of Glutaminase (GLS): LOPAC Validation (AID 624146); note: nearly all actives have a fitted effect of over 60% in size; note: potency is the fitted concentration of half-maximal effect
# Sequence of Glutaminase kidney isoform, mitochondrial (Homo sapiens) (O94925 whole entry, looked up, canonical isoform): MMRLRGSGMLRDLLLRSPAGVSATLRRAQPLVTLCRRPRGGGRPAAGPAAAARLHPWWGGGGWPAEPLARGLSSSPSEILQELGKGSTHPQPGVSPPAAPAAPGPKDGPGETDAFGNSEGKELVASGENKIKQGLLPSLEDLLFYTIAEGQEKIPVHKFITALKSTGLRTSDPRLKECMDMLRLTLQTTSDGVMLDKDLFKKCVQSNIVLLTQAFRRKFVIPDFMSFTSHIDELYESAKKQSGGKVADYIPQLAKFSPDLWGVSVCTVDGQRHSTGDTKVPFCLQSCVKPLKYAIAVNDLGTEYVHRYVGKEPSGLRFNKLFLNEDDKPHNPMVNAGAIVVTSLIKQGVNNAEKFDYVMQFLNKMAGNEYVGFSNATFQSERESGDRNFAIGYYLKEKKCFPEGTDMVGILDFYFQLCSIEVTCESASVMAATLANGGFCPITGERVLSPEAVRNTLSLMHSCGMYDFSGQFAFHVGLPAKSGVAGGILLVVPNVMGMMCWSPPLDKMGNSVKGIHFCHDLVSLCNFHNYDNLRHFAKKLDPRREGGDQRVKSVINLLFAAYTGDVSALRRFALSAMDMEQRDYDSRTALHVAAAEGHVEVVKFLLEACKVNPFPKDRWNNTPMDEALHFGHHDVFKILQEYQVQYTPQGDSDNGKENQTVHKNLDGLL
# Method in brief: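 Assay buffer: 45 mM KH2PO4 pH 8.2, 0.02% Tween-20. hKGA acts on L-glutamine (1 mM solution added); product glutamate is reported by an oxidase/peroxidase Amplex Red coupling, with fluorescence taken at baseline and 30 min.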
# [2] = qHTS of Trypanosoma Brucei Inhibitors: LOPAC Validation (AID 624147)
# Method in brief: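 Assay buffer: 50 mM TEA pH 7.2, 100 mM KCl, 10 mM MgCl2, 0.05% BSA, 0.01% Tween-20. Pyruvate kinase from T. brucei plus substrate met compound, then ADP (130 uM final). Luminescence was read post 45 min RT.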
# [3] = biological target: Glucagon-like peptide 1 receptor (Homo sapiens) (UniProt P43220); test: qHTS of GLP-1 Receptor Agonists: LOPAC Validation (AID 624148);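 note: luminescence from a luciferase reporter switched on by cAMP; higher luminescence signal means agonism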
# Sequence of Glucagon-like peptide 1 receptor (Homo sapiens) (P43220 whole entry, looked up): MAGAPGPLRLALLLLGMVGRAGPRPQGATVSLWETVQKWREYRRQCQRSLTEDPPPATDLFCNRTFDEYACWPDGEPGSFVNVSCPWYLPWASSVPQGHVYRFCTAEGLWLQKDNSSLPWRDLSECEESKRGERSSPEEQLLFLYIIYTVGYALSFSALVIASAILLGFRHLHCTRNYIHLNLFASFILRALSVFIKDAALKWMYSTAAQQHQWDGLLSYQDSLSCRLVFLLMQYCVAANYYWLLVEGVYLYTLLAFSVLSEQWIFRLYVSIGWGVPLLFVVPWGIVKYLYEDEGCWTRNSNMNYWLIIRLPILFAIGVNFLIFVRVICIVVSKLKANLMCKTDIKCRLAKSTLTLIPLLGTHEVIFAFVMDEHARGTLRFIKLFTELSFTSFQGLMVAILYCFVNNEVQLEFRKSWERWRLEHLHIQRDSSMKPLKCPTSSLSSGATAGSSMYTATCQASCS
# Method in brief: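 Agonism scored as increased luciferase luminescence driven by cAMP in HEK293 clones carrying GLP-1R. Cells settled 12 hours, received compound for 4-6 hr at 37 deg C, 5% CO2, and were read after 12 min detection reagent at RT.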
# [4] = qHTS of Nrf2 Activators: LOPAC Validation (AID 624149)
# Method in brief: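 AREc32_Fluc cells, 1000/well in OPTI-MEM with 5% FBS, grown overnight, then exposed to compounds for 24 hr at 37 deg C, 5% CO2. ARE-driven firefly luciferase read by Steady-Glo luminescence after 30 min at RT.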
# [5] = HTS Assay for Allosteric Antagonists of the Human D2 Dopamine Receptor: Hit Validation in HTRF (AID 624455); note: potency is the fitted concentration of half-maximal effect;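 note: stable D1 dopamine receptor cell line scored for blocking the D1 response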
# Method in brief: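 Hit validation in cells stably expressing the D1 dopamine receptor, run in HTRF format. Compounds were tested for their ability to inhibit the D1-mediated response.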
SMILES,Potency [1],Potency [2],Potency [3],Potency [4],Potency [5]
O=c1cc(-c2ccccc2F)[nH]c2cc3c(cc12)OCO3,inactive,inactive,inactive,inactive,inactive
NCCNS(=O)(=O)c1cccc2c(Cl)cccc12,inactive,inactive,inactive,inactive,inactive
CCCCCC[C@@H]([C@@H](C)O)n1cnc2c(N)ncnc21,inactive,inactive,inactive,inactive,inactive
CN1CCCC1CCOC(C)(c1ccccc1)c1ccc(Cl)cc1 (centres undefined),inactive,inactive,inactive,inactive,inactive
NC(=O)CNCCC(c1ccccc1)c1ccccc1,inactive,inactive,inactive,inactive,inactive
COc1cc(CNC(=O)CCCCCCC(C)C)ccc1O,3.16 µM (active),inactive,inactive,inactive,inactive
Cc1cc(Cn2cnc3c2C[C@@H](C(=O)O)N(C(=O)C(c2ccccc2)c2ccccc2)C3)ccc1N,inactive,inactive,inactive,inactive,inactive
COc1cc(/C=C(\C#N)C(=O)Nc2nnc(C(F)(F)F)s2)ccc1OCc1ccc(C(F)(F)F)cc1C(F)(F)F,inactive,inactive,inactive,inactive,inactive
CC(C)(C)c1ccc(/C=C/C(=O)Nc2ccc3c(c2)OCCO3)cc1,inactive,inactive,inactive,inactive,inactive
O=C(O)C1=CCCN(CCON=C(c2ccccc2)c2ccccc2)C1,inactive,inactive,inactive,inactive,inactive
O[Si](CCCN1CCCCC1)(c1ccc(F)cc1)C1CCCCC1 (centres undefined),inactive,inactive,inactive,inactive,inactive
O=c1[nH]c(=S)[nH]c(-c2ccccc2)c1Cc1c(O)ccc2ccccc12,8.91 µM (active),inactive,inactive,inactive,inactive
CC1CCN(CC[C@H]2CCCN2S(=O)(=O)c2cccc(O)c2)CC1,inactive,inactive,inactive,inactive,inactive
CNCCc1cnc(CCC(c2ccccc2)c2ccccc2)[nH]1,inactive,inactive,inactive,inactive,inactive
C[C@]12C=CC(=O)C=C1CC[C@@H]1C2=CC[C@]2(C)[C@@H](C(=O)CN3CCN(c4cc(N5CCCC5)nc(N5CCCC5)n4)CC3)CC[C@@H]12,inactive,inactive,inactive,inactive,inactive
CCCOC(=O)c1c(-c2ccccc2)nc(CC)c(C(=O)SCC)c1CCC,inactive,inactive,inactive,inactive,inactive
O=S(=O)(c1cccc2c(Cl)cccc12)N1CCCNCC1,inactive,inactive,inactive,inactive,inactive
CN(CC[C@@H](Oc1ccc(C(F)(F)F)cc1)c1ccccc1)CC(=O)O,inactive,inactive,inactive,inactive,inactive
CC[C@H](NC(=O)c1c(C)c(-c2ccccc2)nc2ccccc12)c1ccccc1,inactive,inactive,inactive,inactive,inactive
O=C(O)CCC/C=C\C[C@@H]1[C@@H](/C=C/[C@H](O)C2Cc3ccccc3C2)[C@@H](F)C[C@@H]1O,inactive,inactive,inactive,inactive,inactive
OC1(c2ccc(Cl)cc2)CCN(Cc2c[nH]c3ccccc23)CC1,inactive,inactive,inactive,inactive,inactive
COc1ccc(CCn2nnnc2C2(c3ccc(C)cc3)CC2)cc1,inactive,inactive,inactive,inactive,inactive

SMILES,Potency [1],Potency [2],Potency [3],Potency [4],Potency [5]
OC[C@H]1O[C@H](n2cnc3c(N[C@H]4CCC[C@@H]4O)ncnc32)[C@H](O)[C@@H]1O,inactive,inactive,inactive,inactive,inactive
N[C@@H](Cc1ccc(F)cc1)C(=O)O,inactive,inactive,inactive,inactive,inactive
COc1ccc(-c2cc3ncc(C)n3c(Nc3ncccc3C(N)=O)n2)cc1OC,inactive,inactive,inactive,inactive,inactive
[Li+],inactive,inactive,inactive,inactive,inactive
CC(=O)SC1CC2=CC(=O)CC[C@]2(C)C2CC[C@@]3(C)C(CC[C@@]34CCC(=O)O4)C12 (some centres undefined),inactive,inactive,–,inactive,inactive
NC1(C(=O)O)CC1,inactive,inactive,–,inactive,inactive
CC(C)NCC(O)COc1ccc(CC(N)=O)cc1 (centres undefined),inactive,–,inactive,inactive,–
COC(=O)[C@H](NC(=O)c1cc(-c2ccccc2)nc2ccccc12)c1ccccc1,inactive,inactive,–,inactive,inactive
C[C@H](O)C(=O)C1=Nc2c(nc(N)[nH]c2=O)NC1,–,inactive,inactive,inactive,inactive
CCCCOc1cc(CC2CNC(=O)N2)ccc1OC (centres undefined),inactive,–,inactive,inactive,–
O=C(N[C@@H](Cc1ccccc1)C(=O)CCl)OCc1ccccc1,inactive,inactive,–,inactive,inactive
CCCCCCC(=O)OC1CC(C)(C)NC(C)(C)C1,inactive,–,–,inactive,inactive
c1ccc(C(NCc2cccnc2)(c2ccccc2)c2ccccc2)cc1,–,–,inactive,inactive,inactive
Brc1c(Br)c(Br)c2[nH]cnc2c1Br,inactive,inactive,–,inactive,–
NCC(O)C1CCCCCCC1 (centres undefined),inactive,inactive,–,inactive,inactive
O=c1cc(-c2ccccc2)[nH]c2nc(Cl)ccc12,inactive,–,inactive,inactive,inactive
O=c1oc(Cl)c(Cl)c2ccccc12,inactive,inactive,–,–,inactive
Cn1cc(C(F)(F)F)nc1-c1ccc(OCC(O)CNCCOc2ccc(O)c(C(N)=O)c2)cc1 (centres undefined),–,inactive,inactive,inactive,inactive
CC(C)NC[C@H](O)COc1cccc2ccccc12,inactive,–,–,inactive,inactive
CCCCCCN(CCCCCC)C(=O)Cc1c(-c2ccc(F)cc2)[nH]c2ccccc12,–,inactive,–,inactive,inactive
O=C(O)/C=C/c1ccc(O)c(O)c1,2 µM (active),–,inactive,inactive,inactive
Nc1nc2c(cnn2CCc2ccccc2)c2nc(-c3ccco3)nn12,inactive,inactive,inactive,–,inactive

SMILES,Potency [1],Potency [2],Potency [3],Potency [4],Potency [5]
CC[n+]1c(/C=C/C=C2/N(C)c3ccccc3C2(C)C)sc2ccccc21,11.2 µM (active),–,inactive,inactive,inactive
CN1CCc2cc(Cl)c(O)cc2[C@@H](c2ccccc2)C1,–,inactive,inactive,inactive,–
C[C@@H](NCCc1ccc(O)cc1)[C@@H](O)c1ccc(O)cc1,–,inactive,–,inactive,–
c1ccc(C(NCCNC(c2ccccc2)c2ccccc2)c2ccccc2)cc1,inactive,inactive,–,inactive,inactive
CCCCCCCC/C=C\CCCCCCCC(=O)NCCc1ccc(O)c(O)c1,–,inactive,inactive,inactive,0.651 µM (active)
CC(/C=C/c1cccc(Oc2ccc(F)cc2)c1)N(O)C(N)=O (centres undefined),1.78 µM (active),–,–,inactive,inactive
COc1cc([C@@H]2c3cc4c(cc3[C@H](O)C3COC(=O)[C@@H]32)OCO4)cc(OC)c1OC (some centres undefined),–,–,inactive,inactive,–
CN1Cc2sccc2C(c2ccc(O)c(O)c2)C1 (centres undefined),–,inactive,inactive,inactive,0.0164 µM (active)
N=S(=O)(O)Cc1noc2ccccc12,inactive,inactive,–,inactive,inactive
C[C@](Cc1ccc(O)c(O)c1)(NN)C(=O)O,1.58 µM (active),–,inactive,inactive,–
CN(C)CCCc1cc(C(=O)Nc2ccc(-c3ccncc3)cc2)ccc1O,inactive,inactive,–,inactive,–
CN(C)CCC(c1ccc(Br)cc1)c1ccccn1 (centres undefined),–,inactive,inactive,inactive,inactive
S=C(S)N1CCCC1,12.6 µM (active),–,inactive,inactive,inactive
Cc1nc2n(c(=O)c1CCN1CCC(c3noc4cc(F)ccc34)CC1)CCCC2O (centres undefined),inactive,–,–,inactive,inactive
N#Cc1cc([N+](=O)[O-])c2sc(C(N)=O)[n+]([O-])c2c1,–,inactive,inactive,inactive,inactive
C[C@H]1CC2C3CCC4=CC(=O)C=C[C@]4(C)[C@@]3(Cl)[C@@H](O)C[C@]2(C)[C@@]1(O)C(=O)CO (some centres undefined),inactive,inactive,–,inactive,inactive
CN1CC(O)C(O)C(O)C1CO (centres undefined),inactive,–,inactive,inactive,inactive
CC(C)(CO)Cc1cc(C(C)(C)C)c(O)c(C(C)(C)C)c1,1.78 µM (active),–,inactive,inactive,inactive
NC(Cc1cccc(-c2ccccc2CP(=O)(O)O)c1)C(=O)O (centres undefined),inactive,–,inactive,inactive,inactive
Cc1ccccc1/C=C/C1=NCCN1,inactive,inactive,inactive,–,inactive
Nc1ncnc2c1c(-c1ccc(Oc3ccccc3)cc1)cn2C1CCCC1,–,inactive,inactive,inactive,inactive
